The values that follow come from PubChem BioAssay (NCATS).

Molecules are shown by their SMILES. Where “and” joins values, the source holds several entries; their conditions need not be identical. Equal values may be shown once. Records with an inconclusive call do not appear. Calls of active or inactive are those of the source. Calls follow the shape of the dose curve; as a rule, active = well fitted curve in the direction sought with a large enough effect; inconclusive = small, poorly fitted or top-dose-only effect, or another doubt; inactive = no such curve, though single readings can be large; an effect the other way counts as inactive or inconclusive.

Test [1] in a line: qHTS of pediatric cancer cell lines to identify multiple opportunities for drug repurposing: Primary screen for SJ-GBM2 cells (AID 1347091). Also: potency is read from the fitted curve at half-maximal effect. The method, boiled down: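 Eight- or eleven-point concentration series, 48 h treatment at 37 degrees C in growth media; readout CellTiter-Glo luminescence. Potency and efficacy were taken from the concentration-response curves.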
For orientation: Quantitative high-throughput screening tests each substance at several concentrations.

A short description of test [2]: qHTS of pediatric cancer cell lines to identify multiple opportunities for drug repurposing: Primary screen for A673 cells (AID 1347092). Also: nearly all actives have a fitted effect of over 45% in size. Also: potency is read from the fitted curve at half-maximal effect. The gist of the method:
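Luminescence from CellTiter-Glo, taken after 15 min at room temperature, served as the proxy for metabolically active cells following 48 h treatment. Both potency and efficacy were taken from curves fitted to the titration data.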

The nature of test [3]: qHTS of pediatric cancer cell lines to identify multiple opportunities for drug repurposing: Primary screen for BT-37 cells (AID 1347094). Also: potency is read from the fitted curve at half-maximal effect. The gist of the method: (§1)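 Viability was measured as metabolically active cells after 48 hours of treatment, read by CellTiter-Glo luminescence. Compounds were tested at multiple final concentrations, giving concentration-response curves.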

Test [4] is described as follows: qHTS of pediatric cancer cell lines to identify multiple opportunities for drug repurposing: Primary screen for NB-EBc1 cells (AID 1347095). Also: potency is read from the fitted curve at half-maximal effect. The method, boiled down:
as §1

Test [5] is described as follows: qHTS of pediatric cancer cell lines to identify multiple opportunities for drug repurposing: Primary screen for Saos-2 cells (AID 1347097). Also: nearly all actives have a fitted effect of over 40% in size. Also: potency is read from the fitted curve at half-maximal effect. The gist of the method: as §1
Test [6] in a line: qHTS of pediatric cancer cell lines to identify multiple opportunities for drug repurposing: Primary screen for SK-N-SH cells (AID 1347098). Also: nearly all actives have a fitted effect of over 65% in size. Also: potency is read from the fitted curve at half-maximal effect. The gist of the method: (§2)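 Cells (500-1,000/well) rested 5 h, then received compounds for 48 h; metabolically active cells were measured by CellTiter-Glo luminescence. Final concentrations spanned up to 46 µM (MIPE, 11-point) or 0.59 nM-46 µM (NPC, 8-point) in primary screens, 11-point in follow-ups.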

Test [7] can be described thus: qHTS of pediatric cancer cell lines to identify multiple opportunities for drug repurposing: Primary screen for LAN-5 cells (AID 1347100). Also: potency is read from the fitted curve at half-maximal effect. The method, boiled down:
(§3)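 Cells (500-1,000/well) in growth media were settled 5 h at 37 degrees C, then given compounds for 48 h. Viability was read as CellTiter-Glo luminescence. Primary runs used MIPE at 11 points (0.78 nM-46 µM) and NPC at 8 points (0.59 nM-46 µM); follow-ups used 11 points.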

Test [8] in a line: qHTS of pediatric cancer cell lines to identify multiple opportunities for drug repurposing: Primary screen for BT-12 cells (AID 1347101). Also: nearly all actives have a fitted effect of over 25% in size. Also: potency is read from the fitted curve at half-maximal effect. The gist of the method: as §2
Test [9] is described as follows: qHTS of pediatric cancer cell lines to identify multiple opportunities for drug repurposing: Primary screen for Rh18 cells (AID 1347102). Also: nearly all actives have a fitted effect of over 65% in size. Also: potency is read from the fitted curve at half-maximal effect. The gist of the method:
as §3

The nature of test [10]: qHTS of pediatric cancer cell lines to identify multiple opportunities for drug repurposing: Primary screen for OHS-50 cells (AID 1347103). Also: nearly all actives have a fitted effect of over 40% in size. Also: potency is read from the fitted curve at half-maximal effect. The method, boiled down:
as §2

The nature of test [11]: qHTS of pediatric cancer cell lines to identify multiple opportunities for drug repurposing: Confirmatory screen for NB1643 cells (AID 1347109). Also: potency is read from the fitted curve at half-maximal effect; nearly all actives have a fitted effect of over 45% in size. The method, boiled down: as §3
Test [12] can be described thus: qHTS of pediatric cancer cell lines to identify multiple opportunities for drug repurposing: Confirmatory screen for A673 cells (AID 1347110).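 Also: potency is read from the fitted curve at half-maximal effect; cells exposed to compound for 48 h before the viability read; nearly all actives have a fitted effect of over 65% in size.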 The gist of the method: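 qHTS titration format: primary MIPE 0.78 nM-46 µM (11 pts), NPC 0.59 nM-46 µM; confirmation 11 pts. 48 h, CTG luminescence.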
Test [13] can be described thus: qHTS of pediatric cancer cell lines to identify multiple opportunities for drug repurposing: Primary screen for U-2 OS cells (AID 1347096). Also: nearly all actives have a fitted effect of over 50% in size. Also: potency is read from the fitted curve at half-maximal effect. The gist of the method: as §3
The nature of test [14]: qHTS of pediatric cancer cell lines to identify multiple opportunities for drug repurposing: Primary screen for MG 63 (6-TG R) cells (AID 1347105). Also: nearly all actives have a fitted effect of over 50% in size. Also: potency is read from the fitted curve at half-maximal effect. The method, boiled down:
as §1

The nature of test [15]: qHTS of pediatric cancer cell lines to identify multiple opportunities for drug repurposing: Primary screen for Rh30 cells (AID 1347107). Also: series mostly up to about 46 µM; nearly all actives have a fitted effect of over 75% in size. The method, boiled down:
as §3

Test [16] can be described thus: qHTS of pediatric cancer cell lines to identify multiple opportunities for drug repurposing: Primary screen for Rh41 cells (AID 1347108). Also: nearly all actives have a fitted effect of over 70% in size. Also: potency is read from the fitted curve at half-maximal effect. The method, boiled down:
as §1

Test [17] in a line: qHTS of pediatric cancer cell lines to identify multiple opportunities for drug repurposing: Primary screen for control Hh wild type fibroblast cells (AID 1347106).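 Also: series mostly up to about 46 µM; a drop in luminescence marks cytotoxicity and a rise apparent proliferation; nearly all actives have a fitted effect of over 55% in size.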 The gist of the method: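 Viability after 48 h compound treatment at 37C, 500-1,000 cells/well, read as ATP luminescence with CellTiter-Glo. Primary screens used 11-point (MIPE, 0.78 nM-46 µM) or 8-point (NPC, 0.59 nM-46 µM) final concentrations; follow-up screens used 11-point dilutions.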

Test [18] in a line: qHTS of pediatric cancer cell lines to identify multiple opportunities for drug repurposing: Primary screen for RD cells (AID 1347104). Also: nearly all actives have a fitted effect of over 55% in size. Also: potency is read from the fitted curve at half-maximal effect. The gist of the method:
as §1

Test [19] is described as follows: qHTS of pediatric cancer cell lines to identify multiple opportunities for drug repurposing: Primary screen for NB1643 cells (AID 1347099). Also: nearly all actives have a fitted effect of over 50% in size. The gist of the method: as §1

`COC(=O)Nc1nc2ccc(C(=O)c3cccs3)cc2[nH]1`: the Potency was 1 nM (active) and 119 nM (active) in [1]; 0.0059 µM (active) in test [2]; 15.3 nM (active) and 276 nM (active) in [3]; 1 nM (active) and 84.1 nM (active) in [4]; 4.7 nM (active) and 94.4 nM (active) in test [5]; 3.3 nM (active) and 119 nM (active) in test [7]. The Potency was 19.3 nM (active) and 347 nM (active) in [8]; 8.6 nM (active) and 309 nM (active) in test [10]; 0.522 µM (active) in test [11]; 0.147 µM (active) in [12]. In addition, the Potency result in test [6] and in test [9] was “inactive” throughout.
Turning to `Cn1c(=O)c2[nH]cnc2n(C)c1=O`, the Potency result in test [1], in test [2], in test [3], in test [4], in test [13] and in [6] was “inactive” in each case. The Potency entry in test [7], in test [8], in test [9], in test [10], in [14] and in [16] was “inactive” throughout. Also, the result in test [15] was inactive.
`COc1ccc(C2CNC(=O)C2)cc1OC1CCCC1` (stereo unspecified): the Potency result in [1], in test [2], in test [3], in [4], in test [13] and in test [6] was “inactive” in each case. Besides, the Potency result in test [7], in test [8], in test [9], in test [10], in [14] and in [16] was “inactive” in each case. Further, in test [15], the compound was called inactive.
For the compound `COc1ccc2[nH]cc(CCNC(C)=O)c2c1`, the Potency result in [1], in test [2], in [3], in test [4], in [5] and in [6] was “inactive” each time. For the same compound, the Potency entry in test [7], in [8], in [9], in test [10], in test [14] and in test [17] was “inactive” throughout. Also, in test [16], the Potency entry is “inactive”. In addition, the outcome in [15] was inactive.
Turning to `CC[C@@]1(O)C(=O)OCc2c1cc1n(c2=O)Cc2cc3c(CN(C)C)c(O)ccc3nc2-1`, the Potency in test [1] is 94.4 nM (active) and 52.6 nM (active); in test [2], 26.6 nM (active) and 118 nM (active); in test [3], 19.5 nM (active) and 86.3 nM (active); in test [4], 47.3 nM (active) and 26.4 nM (active); in [5], 29.9 nM (active) and 235 nM (active); in [6], 344 nM (active) and 1.71 µM (active). Moreover, the Potency in test [7] is 47.3 nM (active) and 41.8 nM (active); in [8], 309 nM (active) and 1.37 µM (active); in test [9], 473 nM (active) and 1.48 µM (active); in test [10] it was 27.6 nM (active) and 109 nM (active); in test [14], 66.8 nM (active) and 296 nM (active); in test [16], 2.11 µM (active) and 2.64 µM (active). For the same compound, the Potency is 0.329 µM (active) in test [11] and 0.131 µM (active) in test [12].
For the compound `CC#C[C@]1(O)CC[C@H]2[C@@H]3CCC4=CC(=O)CCC4=C3[C@@H](c3ccc(N(C)C)cc3)C[C@@]21C`, the Potency in test [1] is 1.05 µM (active); in [2], 26.6 µM (active) and 118 nM (active); in test [3], 243 nM (active); in test [4], 0.526 µM (active); in [13] it was 0.935 µM (active); in test [5] it was 2.64 µM (active). Also, the Potency is 0.242 µM (active) in test [6]; 16.8 µM (active) and 209 nM (active) in [7]; 685 nM (active) in [8]; 7.69 µM (active) in test [10]; 26.6 µM (active) and 662 nM (active) in [18]; 743 nM (active) in test [16]. Further, the Potency entry in test [17] is “inactive”. For the same compound, in test [15], the compound was classed as inactive.
Consider `NC(CO)C(=O)NNCc1ccc(O)c(O)c1O` (stereo unspecified), for which the Potency result in test [1], in test [3], in [4], in test [6], in test [19] and in test [8] was “inactive” in each case. For the same compound, the Potency entry in test [9], in test [10], in [14], in test [17] and in test [16] was “inactive” in each case. The Potency in test [2] is 23.5 µM (active). For the same compound, in test [15], the compound was classed as inactive.
As for `Cc1cn([C@H]2C=C[C@@H](CO)O2)c(=O)[nH]c1=O`, the Potency result in test [1], in test [2], in [3], in [4], in test [13] and in test [6] was “inactive” in each case. Moreover, the Potency entry in [19], in test [7], in [8], in test [9], in [10] and in test [14] was “inactive” each time. Besides, in [16], the Potency result is “inactive”.
Turning to `CN(C)CCOC(c1ccccc1)c1ccccc1`, the Potency result in test [1], in test [2], in test [3], in test [4], in [13] and in [5] was “inactive” throughout. The Potency entry in [6], in [7], in [8], in [9], in [14] and in test [16] was “inactive” throughout.
In the case of `CCOC(=O)C(C)(C)Oc1ccc(Cl)cc1`, the Potency entry in test [1], in [2], in test [3], in test [13], in test [5] and in test [6] was “inactive” throughout. Further, the Potency result in test [7], in test [8], in test [9], in [10], in test [18] and in [14] was “inactive” throughout. The Potency result in test [17] and in [16] was “inactive” in each case. Besides, in test [15], the result was inactive.
With `O=c1c(O)c(-c2ccc(O)c(O)c2)oc2cc(O)cc(O)c12`, the Potency entry in test [1], in test [14] and in test [16] was “inactive” each time. In addition, the Potency in test [2] was 14.8 µM (active); in test [4] it was 23.5 µM (active); in [6], 24.1 µM (active).
As to `CS(=O)(=O)CCNCc1ccc(-c2ccc3ncnc(Nc4ccc(OCc5cccc(F)c5)c(Cl)c4)c3c2)o1`, the Potency in test [1] was 10.5 µM (active); in [2] it was 74.3 nM (active) and 21.1 µM (active); in test [3], 24.3 µM (active) and 27.6 µM (active); in test [4], 3.72 µM (active); in [5] it was 29.6 µM (active); in test [6], 9.7 µM (active). In addition, the Potency is 16.6 µM (active) in test [7], 20.9 µM (active) in test [9], 5.9 µM (active) in test [14] and 20.8 µM (active) in test [12].
As to `NCCS(=O)(=O)O`, the Potency entry in test [1], in test [2], in [3], in test [4], in [5] and in [6] was “inactive” each time. Moreover, the Potency result in test [19], in test [7], in [8], in test [9], in test [10] and in test [14] was “inactive” in each case. The Potency entry in test [17] and in test [16] was “inactive” each time. For the same compound, the outcome in test [15] was inactive.
Turning to `O=C(C1CCCCC1)N1CC(=O)N2CCc3ccccc3C2C1` (stereo unspecified), the Potency result in test [1], in test [2], in test [3], in [4], in test [5] and in test [6] was “inactive” throughout. Besides, the Potency entry in [7], in [8], in test [9], in [10], in test [18] and in test [14] was “inactive” each time. Besides, the Potency entry in [16] is “inactive”. Besides, the compound was called inactive in [15].
In the case of `NS(=O)(=O)c1cc2c(cc1Cl)NCNS2(=O)=O`, the Potency entry in test [1], in test [2], in test [3], in test [4], in test [6] and in [7] was “inactive” in each case. In addition, the Potency entry in test [8], in test [9], in test [10], in test [18], in test [14] and in test [16] was “inactive” in each case. Moreover, the result in test [15] was inactive.
